Results on 80 compounds are retold here after PubChem BioAssay AID492998 (Southern Research Specialized Biocontainment Screening …, 2010).

The whole screen tested about 2,300 compounds, of which about 550 (24%) were called active. A selection follows. Results with a measured potency or affinity are listed apart. A number with no mark means an inactive call. How the calls were made is not given here.

The assay in a line: Vero E6 cell cytotoxicity, dose response, cytotoxicity control for non-replicating M. tuberculosis project, secondary assay (AID 492998).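 Further: 100% = vehicle-treated cells and 0% = background wells.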 Conditions: series mostly up to 20 µM; viability: at the top concentration.
One may read the viability as a read-out of living cells in per cent, often relative to untreated cells. With `Cc1ccc2nc(CCc3nc4ccc(C)cc4[nH]3)[nH]c2c1`, the “viability” value is 90.6%.

For `CC(C)OC(=O)CCCCCN1C(=O)CSC1=S`, the “viability” value was 76.9%.

Turning to `O=C(Nc1ccccn1)c1ccc(C(=O)c2ccccc2)cc1`, the “viability” value was 95.9%.

Regarding `CCCCNC(=O)COC(=O)c1cc(Br)ccc1Cl`, the “viability” value is 99.6%.

On to `Cc1[nH]n2c(=O)c3c(nc2c1-c1ccccc1)CCCC3`, for which the “viability” value is 75.9%.

With `CCOC(=O)COc1ccc2c(c1)C(=O)CC1(CCCCC1)O2`, the “viability” value was 97.1%.

On to `O=C(COc1ccc(Cl)cc1)Nc1ccccc1Cl`, for which the “viability” value is 102%.

On to `CC1=NN(C(=O)COc2ccccc2C)C(O)(c2ccc(Cl)cc2)C1` (stereo not given), for which the “viability” value is 94.2%.

Consider `Cc1cc(Cl)ccc1NNC(=O)c1c(C)noc1C`, for which the “viability” value was 103%.

Turning to `O=C(Oc1cccc2cccnc12)c1cccc([N+](=O)[O-])c1`, the “viability” value was 101%.

For `COc1ccc(C(=O)NN/C(C)=C/C(=O)c2ccccc2)cc1`, the “viability” value was 103%.

Turning to `O=C(N/N=C/c1ccccn1)c1cccc([N+](=O)[O-])c1`, the “viability” value is 108%.

For `COc1cccc(OCCNC(=O)c2cc([N+](=O)[O-])cc([N+](=O)[O-])c2)c1`, the “viability” value was 107%.

With `Cc1ccc(CSCCNC(=O)c2cccc([N+](=O)[O-])c2)cc1`, the “viability” value was 100%.

For the compound `O=C(N/N=C/C=C/c1cccc([N+](=O)[O-])c1)c1ccncc1`, the “viability” value was 102%.

Consider `O=C(c1ccco1)N1CCN(c2ccc(F)cc2)CC1`, for which the “viability” value was 96.9%.

On to `CCOC(=O)C(=O)Cc1nc2ccccc2s1`, for which the “viability” value is 89.4%.

`C=C1CCC[C@]2(C)C[C@H]3OC(=O)C(CNC(C)CCCC(C)C)[C@H]3CC12` (stereo not given in full): the “viability” value was 97.1%.

For `COc1ccc([C@@]2(O)c3c(ccc(CC=C(C)C)c3O)NC(=O)[C@@H]2OC)cc1`, the “viability” value is 106%.

Take `COc1ccccc1C(c1nnnn1Cc1ccccc1)N1CCC(C(N)=O)CC1` (stereo not given): the “viability” value was 102%.

With `Cc1ccc(-c2nnc(SCC#CCOC(=O)c3ccco3)o2)cc1`, the “viability” value is 93.2%.

For the compound `O=C(Cc1ccc(F)cc1)Nc1ccc(Cl)cn1`, the “viability” value was 103%.

Turning to `O=C1N(c2ccc3c(c2)OCCO3)C(c2ccccc2)C1(F)F` (stereo not given), the “viability” value is 104%.

With `CCCCNC(=O)Cc1ccc(C)cc1`, the “viability” value was 102%.

On to `O=C(Nc1cccc(Cl)c1)C1COc2ccccc2O1` (stereo not given), for which the “viability” value was 109%.

As for `Cn1cccc1/C=N\NC(=O)C1COc2ccccc2O1` (stereo not given), the “viability” value was 105%.

Consider `O=C(Nc1ccc([N+](=O)[O-])cc1)C1COc2ccccc2O1` (stereo not given), for which the “viability” value was 103%.

For `CC(C)NC(=O)C1COc2ccccc2O1` (stereo not given), the “viability” value is 94.9%.

As for `O=C(N/N=C\c1ccc([N+](=O)[O-])o1)C1COc2ccccc2O1` (stereo not given), the “viability” value is 77.2%.

Consider `CC(C)(C)c1ccc2c(c1)OC(C(=O)N/N=C\c1ccccn1)CO2` (stereo not given), for which the “viability” value was 109%.

Consider `Clc1ccc(CN2C3=NCCCN3c3ccccc32)cc1`, for which the “viability” value is 81.8%.

Take `C#CCOc1coc(COC(=O)c2ccccc2)cc1=O`: the “viability” value was 103%.

Consider `Cc1ccc(C(C)NC(=O)c2cc3ccccc3oc2=O)cc1C` (stereo not given), for which the “viability” value was 94.6%.

For the compound `COC(=O)C1=C(C)N(Cc2ccccc2)C(=NCc2ccccc2)N[C@H]1c1cccc(F)c1`, the “viability” value was 77.2%.

As to `CC(OC(=O)c1ccc2c(=O)n3c(nc2c1)CCCCC3)C(=O)Nc1ccc(Cl)cn1` (stereo not given), the “viability” value was 92%.

As to `CCOC(=O)Cn1cc(C#N)c2ccccc21`, the “viability” value was 103%.

Consider `O=C(NCc1nnc(SC/C=C/c2ccccc2)o1)c1ccco1`, for which the “viability” value was 95.6%.

On to `CCCC(C)C(=O)Nc1ccc(Cl)cn1` (stereo not given), for which the “viability” value was 101%.

For the compound `CC(C)(C)OC(=O)NCCc1nnc(S(=O)(=O)Cc2ccc(Cl)cc2Cl)o1`, the “viability” value was 103%.

For the compound `Cn1c(CNc2ccccc2O)nc2ccccc21`, the “viability” value is 72.9%.

For `Nc1nc2ccccc2n1CCOc1ccccc1Cl`, the “viability” value is 73.6%.

`CCOC(=O)c1csc(COc2ccccc2Cl)n1`: the “viability” value was 105%.

Turning to `O=C(Nc1ccc(-c2nc3ccccc3c(=O)o2)cc1)c1ccco1`, the “viability” value is 104%.

In the case of `O=C(Nc1nc2ccccc2n1CCN1CCCC1)C1CCCCC1`, the “viability” value is 97.2%.

For the compound `Nc1nc2ccccc2n1CCOc1ccc(Br)cc1`, the “viability” value is 81.7%.

As for `O=C(COC(=O)c1cccs1)NCCC1=CCCCC1`, the “viability” value was 97.1%.

For `O=C(OCC(=O)N1CCc2ccccc21)c1ccc([N+](=O)[O-])cc1`, the “viability” value is 98.4%.

For `CN(C)CCN1C(=O)c2oc3ccccc3c(=O)c2C1c1cccc(Br)c1` (stereo not given), the “viability” value was 102%.

Turning to `COC(=O)COc1cccc(NC(=O)COc2ccccc2)c1`, the “viability” value was 101%.

As for `COc1ccc(OC(=O)c2cc3ccccc3o2)cc1`, the “viability” value was 98.2%.

Take `CC(=O)c1ccc(OCC(=O)Nc2ccc3c(c2)CCC3)cc1`: the “viability” value is 100%.

Turning to `CC(=O)c1ccc(NC(=O)CCc2ccc(C)o2)cc1`, the “viability” value was 102%.

`CC1=NN(C(=O)c2ccccc2F)C(O)(c2ccc(Cl)cc2)C1` (stereo not given): the “viability” value is 109%.

On to `Clc1cccc(/C=N\Nc2nccs2)c1`, for which the “viability” value is 86%.

Turning to `Cc1ccc(OCC(=O)OCc2c(C)noc2C)cc1C`, the “viability” value was 95.7%.

In the case of `CCOC(=O)CN1NC2(CCCC(C)C2)NC1=S` (stereo not given), the “viability” value is 98.1%.

On to `Clc1c(OCCCn2ccnc2)ccc2ccccc12`, for which the “viability” value was 71.7%.

Take `Cn1c(=O)c(Oc2ccc(Cl)cc2)c(O)c2ccccc21`: the “viability” value was 101%.

For `Cc1cccnc1NC(=O)c1c(O)c2ccccc2n(C)c1=O`, the “viability” value was 88.2%.

In the case of `CCn1c(=O)c(C(=O)Nc2ncccc2C)c(O)c2ccccc21`, the “viability” value is 76.2%.

Regarding `C=CCn1c(=O)c(C(=O)Nc2cccnc2)c(O)c2ccccc21`, the “viability” value was 95.6%.

Turning to `COc1ccc(C(O)CNc2ccc(C)cc2)cc1` (stereo not given), the “viability” value is 89.1%.

Turning to `COc1ccc(NC(=O)c2nc3ccccc3s2)cc1`, the “viability” value was 89.6%.

On to `CC(C)c1cc(C(=O)N/N=C/C=C/c2ccccc2)n[nH]1`, for which the “viability” value was 109%.

For `O=C(COc1ccccc1)Nc1ccc(Cl)cn1`, the “viability” value was 96.7%.

As for `O=C(NCc1ccccc1CN1CCCC1)c1cc2ccccc2o1`, the “viability” value was 96.9%.

Regarding `O=Cc1ccnc(-c2ccc(OC(=O)c3ccco3)cc2)n1`, the “viability” value was 95.5%.

Consider `CCC1CCc2sc(C(=O)NCC3CCCO3)cc2C1` (stereo not given), for which the “viability” value was 85.2%.

Regarding `CCOc1cc(C=O)cc(N=Nc2cccc([N+](=O)[O-])c2)c1O`, the “viability” value is 90.5%.

On to `O=C(COc1ccc2ccccc2c1Br)N1CCCC1`, for which the “viability” value was 94.6%.

In the case of `CCCn1c(=O)c(C(=O)N/N=C/c2ccccc2F)c(O)c2ccccc21`, the “viability” value was 86.1%.

On to `Nc1nonc1C(=O)N/N=C/c1ccc([N+](=O)[O-])o1`, for which the “viability” value was 100%.

For the compound `CC1=NN(C(=O)c2ccoc2C)C(O)(C(F)(F)F)C1` (stereo not given), the “viability” value is 82.2%.

For `COC(=O)C(O)(c1ccc(NC(=S)NC(=O)c2ccccc2)cc1)C(F)(F)F` (stereo not given), the “viability” value is 101%.

As to `CCOC(=O)Nc1ccc2c(c1)N(C(=O)CCCl)c1ccccc1[S@]2=O`, the “viability” value was 88.5%.

For `C=CCn1c(O)c(C(C)=Nc2ccc(C(=O)OCC)cc2)c(=O)[nH]c1=O`, the “viability” value was 105%.

For the compound `CCCCNC(=O)Nc1nnc(-c2ccc(Cl)cc2)o1`, the “viability” value was 93.9%.

For the compound `CCOC(=O)c1ccc(NC2OC(=O)c3ccccc32)cc1` (stereo not given), the “viability” value is 93.6%.

As for `C=CCN=C1SC(CC)C(=O)N1S(=O)(=O)c1ccc(C)cc1` (stereo not given), the “viability” value was 102%.

For `Cc1ccc(C(=O)CCC2CCCC2=O)cc1` (stereo not given), the “viability” value is 88.2%.
